Source: PubChem BioAssay (National Center for Advancing Translational Sciences (NCATS))
MCF10A rereplic = inducers of DNA re-replication in MCF 10A breast cells; actives 2.9% (n = 350,000); Potency, µM (top dose mostly 46.1 µM), for inactives: top-dose activity, positive = re-replication, most hits filed as activators; MCF 10A DNA re-replication, Hoechst nuclear intensity, 48 h; note: % of control where 0% means no effect; nearly all actives have a fitted effect of over 50% in size
ELG1 repair inh = blocks ELG1-dependent DNA repair in HEK293T cells; AID 504467; HEK293T ELG1-luciferase reporter, luminescence, 16 h; DNA damage induced by 5-fluorouridine; actives 2.3% (n = 330,000); Potency, µM (top dose mostly 46.1 µM), inactives show at the top dose activity change, negative = inhibition, usual class: inhibitors; note: % is set by controls: 0 for no effect and ±100 for the full control effect; nearly all actives have a fitted effect of over 55% in size
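5-Fluorouridine DNA damage + compound/DMSO, 2,000 cells/well, 16 h, 37 °C/5% CO2. ONE-Glo, 30 min RT, luminescence. Readout = decrease in reporter signal.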
KB-3-1 cytotox = KB-3-1 parental cell cytotoxicity; KB-3-1 viability, CellTiter-Glo ATP luminescence, 72 h; Potency, µM (highest dose often 46.1 µM), hits mostly cytotoxic; actives 1.4% (n = 400,000); note: % is set by controls: 0 for no effect and ±100 for the full control effect; nearly all actives have a fitted effect of over 60% in size
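Screening of KB-3-1 cells (DMEM, 10% FBS, phenol-red free) ran from lowest to highest compound concentration; after 72 h at 37 °C viability was read luminescently and curves fitted.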
KB-V1 cytotox = kills drug-selected multidrug resistant KB-V1 cells | KB-V1 MDR cells viability, CellTiter-Glo, 72 h | Potency, µM (series often up to 46.1 µM), actives largely listed as cytotoxic | actives 3.4% (n = 400,000); note: % is set by controls: 0 for no effect and ±100 for the full control effect; nearly all actives have a fitted effect of over 60% in size
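Compound-treated KB-V1 multidrug-resistant cells, 72 h, 37 degrees C; viability by CellTiter-Glo. Fitted qHTS curves give the values.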
SW480 rerep = induces DNA re-replication in SW480 colon adenocarcinoma cells | SW480 DNA re-replication, Hoechst DNA content imaging, 48 h | Potency, µM (highest dose often 46.1 µM), for the others: at the top dose re-replication activation, actives largely listed as activators | actives 1.8% (n = 340,000) | AID 624297; note: % of control where 0% means no effect; nearly all actives have a fitted effect of over 55% in size
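Treated cells incubate 48 hr (37 C, 5% CO2), are stained 40 min with Hoechst, and nuclear fluorescence is enumerated; a rise in nuclei with high DNA signal marks re-replication.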
Active calls of the source: *; i = inactive; ? = inconclusive; · = no result shown; ! = not active in a repeat; [ ] = remark or other dose. Compounds with a hit are over-represented: about 8.2% of the library has one in this group of screens. Calls come from the whole dose curve; as a rule, active = well fitted curve in the direction sought with a large enough effect; inconclusive = small, poorly fitted or top-dose-only effect, or another doubt; inactive = no such curve, though single readings can be large; an effect the other way counts as inactive or inconclusive. Potency is the fitted concentration of half-maximal effect.

SMILES	MCF10A rereplic	ELG1 repair inh	KB-3-1 cytotox	KB-V1 cytotox	SW480 rerep
CCOC(=O)C[C@H]1c2cc(C(F)(F)F)ccc2S(=O)(=O)N1Cc1ccccc1	19%	·	i	10µM*!	-4%
Cc1oc(-c2ccccc2)nc1CNC(=O)Nc1ccccc1	·	·	i	i	·
Cc1ccc(-n2cccc2/C=C2/C(=N)N3C(=NC2=O)SN=C3S(C)(=O)=O)cc1	16µM*	-13%	i	i	-3%
COc1ccc(S(=O)(=O)NCC(c2ccc(F)cc2)N2CCOCC2)cc1Br (centres undefined)	-3%	9%	i	?	3%
COc1cc(OC)cc(C(=O)N2CCN(C(=O)c3ccc(OC)c(OC)c3)CC2)c1	2%	1%	i	i	-4%
CCOC(=O)c1sc(NC(=O)CC)nc1C	?	13%	i	i	-4%
c1nc(NCCN2CCOCC2)c2sc3nc(N4CCOCC4)c4c(c3c2n1)CCC4	-6%	23µM*	i	?	-10%
CCOC(=O)C1=C(C)NC(C)=C(C(=O)OCC)C1C(=O)OCC(=O)NC1(C#N)CCCCC1	14%	?	i	?	?
COC(=O)c1ccccc1S(=O)(=O)Nc1cc(=O)c2ccccc2[nH]1	·	·	i	i	·
CN(C)[C@H]1N(C(=O)c2ccc(Br)cc2)N=C2c3ccccc3S(=O)(=O)N21	3%	-1%	i	8.2µM*	-3%
CCOC(=O)c1c(NC(=O)C(Sc2ccccc2)c2ccccc2)sc(C(=O)N(C)C)c1C (centres undefined)	?	?	?	2.9µM*	?
CCc1ccc(OC(C)C(=O)N2CCC(c3nc4ccccc4s3)CC2)cc1 (centres undefined)	·	·	?	15µM*	·
COc1ccc2[nH]c3c(c2c1)CCN1C(=O)C(CC(=O)NCCC2=CCCCC2)C[C@H](C(=O)N2CCCCC2)[C@@]31CCc1ccccc1 (some centres undefined)	-3%	7%	i	?	-1%
O=C(Nc1ccccc1C(F)(F)F)C1CCCC1	0%	-1%	i	i	-5%
CCOC(=O)c1ccc(NC(=O)c2cccc(S(=O)(=O)N3CCOCC3)c2)cc1	0%	23µM*	i	23µM*	-3%
COc1ccc(/C(O)=C/c2nc3ccccc3n(-c3ccccc3)c2=O)cc1	8.2µM*	17%	i	i	?
Cc1onc(-c2ccccc2Cl)c1C(=O)N1CCN(C/C=C/c2ccccc2)CC1	?	?	i	15µM*	?
Cc1ccnc2ncccc12	·	·	i	i	·
CCOC(=O)c1sc(NC(=O)CSc2nnc(Cc3ccccc3)o2)c(C(=O)OCC)c1C	18%	?	i	7.3µM*	-2%
CCCCSc1nnc([C@H](CC(C)C)NC(=O)OC(C)(C)C)o1	7%	-17%	i	i	0%
Nc1nc(NCc2ccc(F)cc2)c2[nH]cnc2n1	·	·	i	i	·
COc1ccc(CN2CCC(CO)(CCOc3ccccc3)CC2)c(OC)c1C	13%	-7%	i	i	-4%
Cc1cc(C)cc(OC(=O)CS(=O)c2ccc(C(F)(F)F)cc2[N+](=O)[O-])c1 (centres undefined)	12µM*	?	?	?	?
CC1=NN(C(N)=S)C(=O)C1N=Nc1ccccc1Cl (centres undefined)	?	?	i	i	8.2µM*
O=C(OCc1cc(=O)n2ccsc2n1)C1(c2ccccc2)CC1	·	·	i	i	·
SMILES	MCF10A rereplic	ELG1 repair inh	KB-3-1 cytotox	KB-V1 cytotox	SW480 rerep
COc1ccc(C(CC(=O)Nc2ccc(Cl)cc2F)NC(=O)C(F)(F)F)cc1 (centres undefined)	2%	8%	i	8.2µM*	-10%
Cc1cccc(NC(=O)c2ccc(N3C(=O)C4C5C=CC(C6CC56)C4C3=O)cc2)c1 (centres undefined)	-11%	8.2µM*	?	i	-1%
NCCNc1ccc([N+](=O)[O-])c(Sc2nc3ccccc3[nH]2)c1	-35%	-3%	i	i	12%
CS(=O)(=O)N(CC(=O)N1CCCC1)c1cccc(C(F)(F)F)c1	·	·	i	i	·
C=CCOc1ccc(C=CC(=O)c2c(O)c(OC)c(OC)c(OC)c2OC)cc1	?	·	?	5.8µM*	18%
O=C1C=C(c2ccc(F)nc2)C[C@@H](c2ccc3c(c2)OCO3)C1	27%	-23%	i	i	-11%
CC(=O)Nc1ccc(NC(=O)c2cc(-c3cc(C)cc(C)c3O)n[nH]2)cc1	10%	23µM*	?	i	-24%
CCOC(=O)N1CCN(C(=O)c2ccc(Cn3c(=S)[nH]c4cc(OCC)c(OCC)cc4c3=O)cc2)CC1	-1%	?	i	i	-2%
O=C(CN1C(=O)/C(=C/c2ccccc2)SC1=S)N1CCN(CCc2ccccn2)CC1	5.8µM*	-23%	i	i	?
O=c1[nH]c2ccc(NCc3ccccc3F)cc2[nH]1	·	·	i	i	·
CN(CCO)c1nc(N)c(C#N)c(CC#N)c1C#N	11%	3%	?	i	2%
O=C(c1cccs1)N(c1cccc(Cl)c1)C1C=CS(=O)(=O)C1 (centres undefined)	6%	8%	i	i	8%
CCCCCCCCCCCCCCCC[N+](C)(C)CC	?	-22%	?	i	?
COc1ccc2oc(=O)c(-c3cn4ccc(C)cc4n3)cc2c1	15µM*	?	i	i	?
Cc1ccc(N2NC(=O)/C(=C\c3cc4c(cc3[N+](=O)[O-])OCO4)C2=O)cc1C	18µM*	?	?	i	0%
Cc1ccc(C)c(/C=C/C(=O)c2ccccc(=O)c2O)c1	18µM*	?	12µM*	8.2µM*	-651%
COc1ccc(OC)c(NC(=O)CN2c3cccc4cccc(c34)S2(=O)=O)c1	7%	?	i	5.2µM*	0%
Cc1nc(Nc2ncc(C(=O)Nc3c(C)cccc3Cl)s2)cc(N2CCN(CCO)CC2)n1	19µM*	·	?	i	17µM*
COc1cccc(S(=O)(=O)Nc2cccc(C(=O)N3CCCCCC3)c2)c1	10%	-21%	i	15µM*	-37%
CCOC(=O)Nc1ccc2c(c1)N(C(=O)CCN1CCOCC1)c1ccccc1S2	?	-12%	i	i	-6%
O=c1c2ccccc2nc(-c2ccco2)n1CCCn1ccnc1	-8%	?	i	8.2µM*	-3%
CCOC(=O)C(NC(=O)c1ccc(OC)cc1)(OCC1(CC)COC1)C(F)(F)F (centres undefined)	-2%	0%	i	i	0%[9.22 µM]
